The whole screen tested about 350,000 compounds, of which about 31,000 (8.9%) were called active. Where a call stands in place of a potency, no number is given. Inconclusive results (about 15%) are left out. The sample as a whole holds a higher share of actives than the screen did. Values without a mark were called inactive. Calls come from the whole dose curve; as a rule, active = well fitted inhibition curve with a large enough effect; inconclusive = small, poorly fitted or top-dose-only effect; inactive = no such curve, though single readings can be large or run the other way.
biological target: Histone-lysine N-methyltransferase EHMT2 (Homo sapiens) (UniProt Q96KQ7); experiment: qHTS Assay for Inhibitors of Histone Lysine Methyltransferase G9a; details: G9a H3K9 monomethylation, AlphaScreen, 2 h; series mostly up to 59 µM; note: nearly all actives have a fitted effect of over 75% in size
Method in brief: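 Chemiluminescent proximity detection of H3K9 monomethylation, read after 10 min bead incubation in the dark. Reaction: 20 nM G9a, 500 nM biotin-H3K9 peptide, 20 uM SAM cofactor, 2 h, room temperature, following 15 min enzyme-compound preincubation.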
Potency is the fitted concentration of half-maximal effect.

Sequence of Histone-lysine N-methyltransferase EHMT2 (Homo sapiens) (Q96KQ7 913-1193 limits assumed): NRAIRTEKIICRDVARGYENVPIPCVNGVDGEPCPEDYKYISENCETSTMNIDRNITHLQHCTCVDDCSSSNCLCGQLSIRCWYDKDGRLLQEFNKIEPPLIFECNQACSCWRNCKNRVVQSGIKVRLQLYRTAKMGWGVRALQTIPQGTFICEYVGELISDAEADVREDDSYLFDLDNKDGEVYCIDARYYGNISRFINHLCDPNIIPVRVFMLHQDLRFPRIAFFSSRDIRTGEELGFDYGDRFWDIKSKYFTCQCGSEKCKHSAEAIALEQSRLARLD

CCOc1cc(/C=C2\SC(N3CCCC(C)C3)=NC2=O)ccc1O (stereo not drawn) was tested. Which activity, negative = inhibition did it give?
Its activity, negative = inhibition is 8.33% [at 102 µM].

With Cc1ccc(NCc2n[nH]c(=S)n2-c2ccccc2)cc1Cl as the compound, how does the Potency read?
The Potency was 22.4 µM (active).

For Cc1ccc(C(=O)Nc2sc(Cc3ccc4c(c3)OCO4)c(C)c2C(N)=O)cc1, which Potency is on record?
Its Potency is 50.1 µM (active).

CCc1ccc2ncc3c(-c4ccc(C)cc4)nn(CC(=O)NCc4ccccc4)c3c2c1 was tested. Which Potency did it give?
The Potency was “inactive”.

For COc1ccc(CNC(=O)COC(=O)CCS(=O)(=O)c2ccc(C)cc2)cc1OC, which Potency is on record?
The Potency was “inactive”.

For Cc1ccc(NS(=O)(=O)c2ccc(N/N=C/c3ccccc3OCC(=O)O)c([N+](=O)[O-])c2)c(C)c1, which Potency is on record?
The Potency was “inactive”.

For CCCCSCCCNC(=O)C1CCC(CNS(=O)(=O)c2ccc(NC(C)=O)cc2)CC1 (stereo not drawn), which activity, negative = inhibition is on record?
The activity, negative = inhibition was 16.1% [at 102 µM].

How did the Potency turn out when CC1CN(CC(=O)NC(C)c2ccccc2)CC(C)O1 (stereo not drawn) was run?
The Potency was “inactive”.

Cc1cc(C)c(C(=O)CSc2nc(C)cc(=O)[nH]2)c(C)c1 was tested. Which Potency did it give?
Its Potency is 31.6 µM (active).

How did the Potency turn out when CN(c1ccccc1)S(=O)(=O)c1cccc(C(=O)NNC(=O)c2ccncc2)c1 was run?
The Potency was “inactive”.

For C=CCOc1ccc(/C=N/NC(=O)C(C)Sc2ccccn2)cc1OCC (stereo not drawn), which Potency is on record?
The Potency was “inactive”.

For O=C(C1CCCN(S(=O)(=O)c2ccc([N+](=O)[O-])cc2)C1)N1CCCCC1 (stereo not drawn), which Potency is on record?
The Potency was “inactive”.

How did the Potency turn out when Cc1nnc(C)n1-c1ccc(C(=O)Nc2cccc(Br)c2)cc1 was run?
Its Potency is “inactive”.

Which Potency does the source give for CC(NC(=O)Nc1cccc([N+](=O)[O-])c1)c1ccc2c(c1)OCO2 (stereo not drawn) here?
Its Potency is “inactive”.

For Cc1ccc(Nc2c(-c3ccc(C)cc3)nc3cnccn23)cc1, which Potency is on record?
Its Potency is “inactive”.

How did the Potency turn out when CC(C)(C)c1ccc(C(=O)NCC(c2ccco2)S(=O)(=O)c2ccc(F)cc2)cc1 (stereo not drawn) was run?
The Potency was “inactive”.

For COC(=O)c1cn(CC(=O)NCc2cccs2)c2ccccc12, which Potency is on record?
Its Potency is “inactive”.

Which Potency does the source give for Cc1[nH]c2ccc(C(=O)N3CCN(C)CC3)cc2c1C here?
The Potency was “inactive”.

How did the Potency turn out when Brc1ccc(C2=CC(c3ccco3)n3ncnc3N2)cc1 (stereo not drawn) was run?
The Potency was 12.6 µM (active).

With CCCC(=O)N=c1sc2cccc(F)c2n1C as the compound, how does the Potency read?
Its Potency is 44.7 µM (active).

How did the activity, negative = inhibition turn out when CC(C)C(=O)Nc1oc(-c2ccccc2)cc1C#N was run?
The activity, negative = inhibition was 3.52% [at 102 µM].

Which Potency does the source give for O=C(O)c1cc([N+](=O)[O-])c(Nc2cccc3ccccc23)c([N+](=O)[O-])c1 here?
The Potency was 44.7 µM (active).

For O=C(N/N=C\c1ccc(Br)cc1)c1ccc(Cn2cccn2)o1, which Potency is on record?
The Potency was “inactive”.

Which Potency does the source give for CC(C)CC(=O)Nc1cc(C(F)(F)F)ccc1N1CCOCC1 here?
The Potency was “inactive”.

Which Potency does the source give for COc1ccc(Br)cc1/C=N/Nc1ccc(Cl)c(C(=O)O)c1 here?
The Potency was 14.1 µM (active).

CC1CCCCC1NC(=O)CCS(=O)(=O)c1ccc2c(c1)NC(=O)CO2 (stereo not drawn) was tested. Which Potency did it give?
The Potency was “inactive”.

CCCNC(=S)N1CCC(NC(=O)c2ccc(OC)cc2)CC1 was tested. Which activity, negative = inhibition did it give?
Its activity, negative = inhibition is 28.9% [at 102 µM].

How did the Potency turn out when Cc1ccc(NC(=O)CCCn2c(=O)c3cccn3c3ccccc32)cc1Cl was run?
The Potency was “inactive”.

CCc1nnc(NS(=O)(=O)c2ccc(NC(=S)NC(=O)/C=C/c3cccs3)cc2)s1 was tested. Which Potency did it give?
Its Potency is 44.7 µM (active).

For COc1cc(Cl)c(C)cc1Nc1nnc(-n2nc(C)cc2C)c2ccccc12, which Potency is on record?
Its Potency is “inactive”.

How did the activity, negative = inhibition turn out when Cc1ccc(S(=O)(=O)N2CCCCC2)cc1NC(=O)[C@@H]1CCCN1C(=O)c1cccs1 was run?
Its activity, negative = inhibition is -7.65% [at 12.7 µM].

For COC(=O)CC1Oc2ccccc2-n2cc(-c3ccccc3)nc21 (stereo not drawn), which Potency is on record?
Its Potency is “inactive”.

For O=C(CSc1nc(Nc2ccccc2)nc(N2CCOCC2)n1)Nc1cc(Cl)ccc1O, which Potency is on record?
Its Potency is 50.1 µM (active).

COc1ccc(CCNC(=O)C(=O)NCC(c2ccco2)S(=O)(=O)c2cccs2)cc1OC (stereo not drawn) was tested. Which Potency did it give?
The Potency was “inactive”.

With O=C(NCCc1ccc(Cl)cc1)c1ccc2nc(CCc3ccccc3)oc2c1 as the compound, how does the Potency read?
The Potency was “inactive”.

With Cc1nc(-c2ccc(F)cc2)c(CC(=O)N(C)CC(=O)Nc2c(C)cccc2C)s1 as the compound, how does the Potency read?
Its Potency is “inactive”.

For C/C(=N\Nc1ccc(S(N)(=O)=O)cc1[N+](=O)[O-])c1cccs1, which Potency is on record?
Its Potency is 25.1 µM (active).

With CCCCNC(=S)N/N=C1\CCCCc2ccccc21 as the compound, how does the Potency read?
The Potency was “inactive”.

Which activity, negative = inhibition does the source give for OCC[C@H]1C[C@@H](O)[C@H](O)[C@@]2(OCCc3ccccc32)O1 here?
Its activity, negative = inhibition is -2.06% [at 2.33 µM].

Which activity, negative = inhibition does the source give for C#CCOCCOCCOCCNc1nc(N2CCN(C(=O)Cn3cc(CCCCN)nn3)CC2)nc(N2CCN(C(=O)[C@H](CCCCN)n3cc(CCC(=O)O)nn3)CC2)n1 here?
Its activity, negative = inhibition is 5.8% [at 2.33 µM].

How did the Potency turn out when C/C(=N\NC(=O)Cc1ccc(Cl)cc1)c1ccccn1 was run?
The Potency was “inactive”.

CC1=C(c2ccc(C)c(C)c2)S(=O)(=O)NC1=NCc1ccccc1Cl was tested. Which Potency did it give?
Its Potency is “inactive”.

How did the Potency turn out when CCOc1ccc(NC(=O)Cn2c(=O)n(CCCC(=O)NCc3ccc4c(c3)OCO4)c(=O)c3ccccc32)cc1 was run?
The Potency was “inactive”.

With CCOc1ccc(S(=O)(=O)N(CC(=O)NCCSCc2ccc(C)cc2)c2ccccc2)cc1 as the compound, how does the Potency read?
Its Potency is “inactive”.

How did the Potency turn out when Nc1ccc(OCC(O)C[n+]2ccc(CCS(=O)(=O)[O-])cc2)cc1 (stereo not drawn) was run?
Its Potency is 39.8 µM (active).

With Cc1ccc2nc(N(CCN(C)C)C(=O)C3=COCCO3)sc2c1 as the compound, how does the Potency read?
The Potency was 79.4 µM (active).

With COc1ccc(C(=O)NC(=S)NNC(=O)CCc2ccccc2)cc1 as the compound, how does the activity, negative = inhibition read?
The activity, negative = inhibition was 28.9% [at 0.0925 µM].

With O=C(NCc1ccccc1)C(=O)NCC(c1ccco1)S(=O)(=O)c1ccc(Cl)cc1 (stereo not drawn) as the compound, how does the Potency read?
The Potency was “inactive”.

Which activity, negative = inhibition does the source give for COc1ccc(CCNC(=O)CSc2nnc(CNC(=O)c3cccs3)o2)cc1OC here?
Its activity, negative = inhibition is 30% [at 12.7 µM].

How did the Potency turn out when Cc1ccc(C2Nc3cccc4cccc(c34)N2)cc1 was run?
Its Potency is 10 µM (active).

For COc1ccc(-c2cn3ccc(C)cc3n2)cc1, which Potency is on record?
The Potency was “inactive”.

With COc1ccc(CNC(=O)CSc2n[nH]c(-c3ccc(F)cc3)n2)cc1 as the compound, how does the Potency read?
The Potency was “inactive”.

With CCOC(=O)N1CCc2c(sc3c2c(=O)n(Cc2ccccc2)c(=O)n3CC(=O)Nc2cccc(C)c2)C1 as the compound, how does the Potency read?
Its Potency is “inactive”.

With CCC(CC)C(=O)N1CCN(c2cccc(C)c2C)CC1 as the compound, how does the Potency read?
Its Potency is “inactive”.

Which Potency does the source give for CC(C)OC(=O)c1c(NC(=O)c2ccco2)sc2c1CCCC2 here?
The Potency was “inactive”.

Which Potency does the source give for CCCOC(=O)Nc1sc2c(c1C(=O)OCC)CCC2 here?
The Potency was “inactive”.

Which Potency does the source give for COc1ccc(-c2c(C)c3ccc(O)c(CN4CCN(C)CC4)c3oc2=O)cc1OC here?
The Potency was “inactive”.

For Cc1ccc(F)cc1S(=O)(=O)Nc1cccc(C(=O)N2CCCC(C(N)=O)C2)c1 (stereo not drawn), which Potency is on record?
Its Potency is “inactive”.

For Nc1ncnc2c1c(I)cn2[C@@H]1C[C@H](N)[C@@H](O)[C@H]1O, which Potency is on record?
Its Potency is 6.7 µM (active).

How did the activity, negative = inhibition turn out when Oc1c(CN2CCCC2)cc(COCc2ccccc2)c2cccnc12 was run?
The activity, negative = inhibition was -18% [at 12.7 µM].

With O=C(c1ccc(Cn2cc([N+](=O)[O-])cn2)o1)N1CCCC1 as the compound, how does the activity, negative = inhibition read?
The activity, negative = inhibition was 14.9% [at 102 µM].

How did the activity, negative = inhibition turn out when COc1ccc(/C=C(\NC(=O)c2ccccc2)C(=O)NCCN2CCOCC2)cc1OC was run?
Its activity, negative = inhibition is 11.3% [at 102 µM].

How did the Potency turn out when COc1cccc(CNc2nccn(-c3ccc(OC)c(OC)c3)c2=O)c1 was run?
Its Potency is “inactive”.

— PubChem BioAssay AID504332 (National Center for Advancing Translational Sciences (NCATS), 2011)
